Laboratory results from the supplement of paper PMC11732987, “Enantioselective OTUD7B fragment discovery through chemoproteomics screening and high-throughput optimisation” (Communications Chemistry, 2025).

What was measured:
Assay in all cases: log2 ratio of Biotin-Ahx-Ub-VS probe labelling (fragment/DMSO); higher = less target engagement (more negative = stronger competition), active = hit call of the paper (q ≤ 0.05, log2 ratio ≤ -1)
Conditions in all cases: compound concentration: 200 uM; treatment time: 3 h
ALG13 = target: T1, ALG13 (UniProt Q9NP73)
T1 sequence (whole entry): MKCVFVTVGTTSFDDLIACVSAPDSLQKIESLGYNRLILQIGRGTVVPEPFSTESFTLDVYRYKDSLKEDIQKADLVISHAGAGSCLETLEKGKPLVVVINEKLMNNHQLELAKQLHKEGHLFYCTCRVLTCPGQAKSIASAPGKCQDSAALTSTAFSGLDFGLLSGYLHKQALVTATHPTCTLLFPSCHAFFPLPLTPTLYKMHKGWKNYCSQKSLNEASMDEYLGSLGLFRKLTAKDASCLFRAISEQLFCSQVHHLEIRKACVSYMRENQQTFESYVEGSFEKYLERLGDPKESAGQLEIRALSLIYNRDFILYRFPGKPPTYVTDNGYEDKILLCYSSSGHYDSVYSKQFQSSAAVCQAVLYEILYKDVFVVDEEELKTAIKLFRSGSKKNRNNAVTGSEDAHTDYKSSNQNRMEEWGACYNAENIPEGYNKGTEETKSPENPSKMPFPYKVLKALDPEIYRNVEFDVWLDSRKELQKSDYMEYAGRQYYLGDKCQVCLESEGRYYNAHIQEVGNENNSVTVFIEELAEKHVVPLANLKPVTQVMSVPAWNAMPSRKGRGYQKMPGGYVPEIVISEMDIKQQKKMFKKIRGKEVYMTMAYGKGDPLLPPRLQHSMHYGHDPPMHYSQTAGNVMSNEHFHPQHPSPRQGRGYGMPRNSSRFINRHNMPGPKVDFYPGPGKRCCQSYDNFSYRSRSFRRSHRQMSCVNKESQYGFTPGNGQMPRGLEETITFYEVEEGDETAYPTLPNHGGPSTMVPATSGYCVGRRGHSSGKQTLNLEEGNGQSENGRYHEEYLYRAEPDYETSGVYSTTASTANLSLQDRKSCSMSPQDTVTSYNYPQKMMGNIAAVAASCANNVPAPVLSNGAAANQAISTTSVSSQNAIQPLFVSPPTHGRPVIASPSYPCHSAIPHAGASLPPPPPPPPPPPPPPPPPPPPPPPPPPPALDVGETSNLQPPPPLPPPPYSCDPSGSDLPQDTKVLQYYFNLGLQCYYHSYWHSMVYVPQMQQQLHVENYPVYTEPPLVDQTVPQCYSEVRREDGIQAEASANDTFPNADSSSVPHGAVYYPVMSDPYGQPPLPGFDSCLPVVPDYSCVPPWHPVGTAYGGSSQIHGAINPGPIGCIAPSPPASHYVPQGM
Outline: (§1)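 Labelling with Biotin-Ahx-Ub-VS (0.5 µM final, 1 h) followed a 3 h triplicate treatment of HEK293T lysate (495 µg per sample, Tris/CHAPS/IGEPAL buffer with protease inhibitors) with fragment at 200 µM or vehicle. Labelled DUBs were NeutrAvidin-enriched, digested with LysC and trypsin, and run by diaPASEF LC-MS/MS. The values, average log2 fragment/vehicle ratios by unpaired t-test, come from global-median-normalised Spectronaut label-free quantities. Proteins with ≥2 unique peptides were used.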

ATXN3 = ATXN3 (UniProt P54252)
Outline: as §1

BAP1 = target: T2, BAP1 (UniProt Q92560)
T2 sequence (whole entry): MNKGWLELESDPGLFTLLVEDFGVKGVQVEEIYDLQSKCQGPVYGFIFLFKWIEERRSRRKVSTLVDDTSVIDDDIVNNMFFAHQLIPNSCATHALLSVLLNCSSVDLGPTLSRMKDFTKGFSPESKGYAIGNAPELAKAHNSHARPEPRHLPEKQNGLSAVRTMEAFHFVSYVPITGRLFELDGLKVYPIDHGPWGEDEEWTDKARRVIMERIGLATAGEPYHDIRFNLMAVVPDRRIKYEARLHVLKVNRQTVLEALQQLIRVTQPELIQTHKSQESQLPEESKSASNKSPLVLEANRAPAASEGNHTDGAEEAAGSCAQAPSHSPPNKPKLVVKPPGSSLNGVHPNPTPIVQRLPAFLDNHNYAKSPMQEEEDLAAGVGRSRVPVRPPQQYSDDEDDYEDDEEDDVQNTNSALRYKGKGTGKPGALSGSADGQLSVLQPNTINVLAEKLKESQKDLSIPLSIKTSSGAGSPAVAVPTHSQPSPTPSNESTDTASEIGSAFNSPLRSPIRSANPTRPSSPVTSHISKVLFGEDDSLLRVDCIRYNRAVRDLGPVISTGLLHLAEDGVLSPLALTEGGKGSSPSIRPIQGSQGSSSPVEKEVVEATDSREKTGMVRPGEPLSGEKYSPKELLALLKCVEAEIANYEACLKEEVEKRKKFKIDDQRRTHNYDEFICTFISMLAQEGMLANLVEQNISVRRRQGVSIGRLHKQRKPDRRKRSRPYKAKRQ
Outline: as §1

EIF3F = EIF3F (UniProt O00303)
Outline: as §1

EIF3H = EIF3H (UniProt O15372)
Outline: as §1

FAM105A = target: T3, FAM105A (UniProt Q9NUU6)
T3 sequence (whole entry): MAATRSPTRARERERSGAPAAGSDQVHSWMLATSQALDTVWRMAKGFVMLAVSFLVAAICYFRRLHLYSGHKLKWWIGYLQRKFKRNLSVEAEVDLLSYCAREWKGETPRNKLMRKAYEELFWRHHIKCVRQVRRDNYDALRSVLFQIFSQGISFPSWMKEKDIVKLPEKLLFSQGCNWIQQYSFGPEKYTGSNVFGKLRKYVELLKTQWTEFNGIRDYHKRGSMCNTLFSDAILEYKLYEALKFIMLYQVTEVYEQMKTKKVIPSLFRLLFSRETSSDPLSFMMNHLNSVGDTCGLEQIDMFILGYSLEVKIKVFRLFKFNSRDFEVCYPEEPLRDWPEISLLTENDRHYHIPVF
Outline: as §1

OTUB1 = OTUB1 (UniProt Q96FW1)
Outline: as §1

OTUD4 = target: T4, OTUD4 (UniProt Q01804)
T4 sequence (whole entry): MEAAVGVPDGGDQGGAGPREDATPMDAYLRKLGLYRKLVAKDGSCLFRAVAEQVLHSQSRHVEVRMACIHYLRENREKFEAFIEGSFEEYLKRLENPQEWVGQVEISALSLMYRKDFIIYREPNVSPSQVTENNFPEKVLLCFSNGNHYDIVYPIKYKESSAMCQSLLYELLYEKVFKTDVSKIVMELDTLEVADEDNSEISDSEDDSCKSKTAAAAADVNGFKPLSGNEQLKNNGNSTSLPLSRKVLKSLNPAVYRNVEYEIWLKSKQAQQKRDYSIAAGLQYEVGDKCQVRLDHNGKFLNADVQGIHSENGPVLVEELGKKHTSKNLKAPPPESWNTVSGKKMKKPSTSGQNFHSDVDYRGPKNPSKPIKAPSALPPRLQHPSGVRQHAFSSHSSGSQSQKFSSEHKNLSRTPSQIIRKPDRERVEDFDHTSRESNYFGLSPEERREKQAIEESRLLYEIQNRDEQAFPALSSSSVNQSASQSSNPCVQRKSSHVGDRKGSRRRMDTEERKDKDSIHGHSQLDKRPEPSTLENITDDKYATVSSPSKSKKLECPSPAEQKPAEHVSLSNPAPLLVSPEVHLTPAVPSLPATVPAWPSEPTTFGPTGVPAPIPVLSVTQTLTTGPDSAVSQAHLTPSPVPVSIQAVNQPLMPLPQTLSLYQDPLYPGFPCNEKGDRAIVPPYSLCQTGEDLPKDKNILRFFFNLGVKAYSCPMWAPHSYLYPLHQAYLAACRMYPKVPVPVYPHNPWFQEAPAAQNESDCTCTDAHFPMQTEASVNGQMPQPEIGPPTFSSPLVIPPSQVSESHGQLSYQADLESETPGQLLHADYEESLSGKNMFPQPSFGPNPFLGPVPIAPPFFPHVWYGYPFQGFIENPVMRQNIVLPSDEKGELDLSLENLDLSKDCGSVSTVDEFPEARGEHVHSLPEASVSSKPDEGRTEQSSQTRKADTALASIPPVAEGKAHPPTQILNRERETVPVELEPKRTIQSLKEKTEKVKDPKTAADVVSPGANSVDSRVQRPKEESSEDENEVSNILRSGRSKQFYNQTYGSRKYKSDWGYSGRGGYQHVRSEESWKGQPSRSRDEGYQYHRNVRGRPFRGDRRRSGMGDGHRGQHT
Outline: as §1

OTUD5 = target: T5, OTUD5 (UniProt Q96G74)
T5 sequence (whole entry): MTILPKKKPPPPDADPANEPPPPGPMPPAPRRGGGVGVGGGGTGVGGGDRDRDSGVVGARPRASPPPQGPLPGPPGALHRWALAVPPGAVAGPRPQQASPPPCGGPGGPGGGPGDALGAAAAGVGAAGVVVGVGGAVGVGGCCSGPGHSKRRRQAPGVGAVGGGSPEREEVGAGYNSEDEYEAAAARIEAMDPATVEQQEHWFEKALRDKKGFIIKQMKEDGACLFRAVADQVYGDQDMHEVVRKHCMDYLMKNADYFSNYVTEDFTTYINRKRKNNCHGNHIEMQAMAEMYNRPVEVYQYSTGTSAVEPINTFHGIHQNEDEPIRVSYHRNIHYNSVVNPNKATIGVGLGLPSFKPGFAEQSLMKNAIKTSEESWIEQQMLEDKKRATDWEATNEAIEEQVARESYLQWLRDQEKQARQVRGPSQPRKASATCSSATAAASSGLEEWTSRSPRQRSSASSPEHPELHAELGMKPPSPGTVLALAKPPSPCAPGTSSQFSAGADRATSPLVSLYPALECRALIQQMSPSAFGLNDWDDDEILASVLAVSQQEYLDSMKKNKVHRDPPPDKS
Outline: as §1

Measured: log2 ratio of Biotin-Ahx-Ub-VS probe labelling

Sequence of EIF3H (O15372 whole entry): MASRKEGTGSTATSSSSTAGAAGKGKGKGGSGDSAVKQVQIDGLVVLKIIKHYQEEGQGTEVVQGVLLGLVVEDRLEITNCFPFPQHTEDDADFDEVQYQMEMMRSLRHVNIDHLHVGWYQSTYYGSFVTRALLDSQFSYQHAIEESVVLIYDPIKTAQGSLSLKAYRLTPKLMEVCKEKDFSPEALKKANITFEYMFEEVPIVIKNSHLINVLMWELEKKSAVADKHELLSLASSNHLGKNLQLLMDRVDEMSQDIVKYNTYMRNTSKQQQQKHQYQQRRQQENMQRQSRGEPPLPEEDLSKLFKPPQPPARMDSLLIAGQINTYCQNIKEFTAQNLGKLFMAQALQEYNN
Sequence of OTUB1 (Q96FW1 whole entry): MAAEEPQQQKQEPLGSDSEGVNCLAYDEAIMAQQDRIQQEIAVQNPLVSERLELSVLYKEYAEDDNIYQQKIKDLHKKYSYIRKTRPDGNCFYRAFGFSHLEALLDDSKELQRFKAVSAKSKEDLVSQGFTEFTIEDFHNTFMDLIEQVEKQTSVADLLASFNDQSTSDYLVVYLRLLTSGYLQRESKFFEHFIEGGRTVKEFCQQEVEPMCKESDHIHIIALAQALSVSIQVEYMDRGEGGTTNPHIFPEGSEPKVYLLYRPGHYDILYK
Sequence of EIF3F (O00303 whole entry): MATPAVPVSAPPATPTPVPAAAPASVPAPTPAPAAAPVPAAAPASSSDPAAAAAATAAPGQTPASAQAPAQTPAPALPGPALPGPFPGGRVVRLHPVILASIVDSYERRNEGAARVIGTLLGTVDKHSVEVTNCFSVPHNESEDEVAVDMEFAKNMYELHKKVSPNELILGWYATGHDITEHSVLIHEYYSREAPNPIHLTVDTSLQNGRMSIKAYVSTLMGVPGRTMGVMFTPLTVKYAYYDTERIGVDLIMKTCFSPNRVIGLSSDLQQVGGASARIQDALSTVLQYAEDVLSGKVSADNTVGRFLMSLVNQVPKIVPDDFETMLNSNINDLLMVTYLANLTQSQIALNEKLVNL
Sequence of ATXN3 (P54252 whole entry): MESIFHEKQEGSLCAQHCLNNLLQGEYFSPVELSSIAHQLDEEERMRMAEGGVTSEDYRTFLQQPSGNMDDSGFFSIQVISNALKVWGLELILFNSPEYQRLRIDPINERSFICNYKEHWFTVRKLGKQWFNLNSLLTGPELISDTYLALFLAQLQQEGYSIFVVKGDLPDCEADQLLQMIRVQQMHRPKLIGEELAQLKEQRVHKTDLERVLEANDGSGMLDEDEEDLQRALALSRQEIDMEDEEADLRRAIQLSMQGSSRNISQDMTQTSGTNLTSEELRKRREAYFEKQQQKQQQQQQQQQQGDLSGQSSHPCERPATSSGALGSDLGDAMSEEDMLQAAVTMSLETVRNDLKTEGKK

O=C(CCl)NCc1ccc2c(c1)OCO2
inactive: ALG13 0.0126 | ATXN3 0.173 | EIF3F -0.126 | EIF3H -0.0114 | FAM105A -0.111 | OTUB1 -0.278 | OTUD4 -0.266 | OTUD5 0.0579
active: BAP1 -3.05
